Screens: PubChem, several laboratories
This is a sample that favours compounds with a hit; in the whole collection about 3.7% have one here.
tim10-1 inh – inhibits growth of tim10-1 mutant yeast. S. cerevisiae tim10-1 ts strain growth, BacTiter-Glo, 24 h. inhibition, % at 20 µM. hit rate 2.2% among 330,000;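 active = inhibition of at least 40%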;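 note: mutant grown at 25 °C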
Rce1 inh – blocks yeast Ras-converting enzyme; yeast membranes, quenched prenylated peptide cleavage fluorescence; calls only; hit rate 0.27% among 290,000;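 active = fall in fluorescence gain of 50% or more versus controls, with final raw signal at or below 3038400; inconclusive = same 50% fall but final raw signal above 3038400; inactive = fall in fluorescence gain under 50%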
Target sequence (Q03530 whole entry, looked up): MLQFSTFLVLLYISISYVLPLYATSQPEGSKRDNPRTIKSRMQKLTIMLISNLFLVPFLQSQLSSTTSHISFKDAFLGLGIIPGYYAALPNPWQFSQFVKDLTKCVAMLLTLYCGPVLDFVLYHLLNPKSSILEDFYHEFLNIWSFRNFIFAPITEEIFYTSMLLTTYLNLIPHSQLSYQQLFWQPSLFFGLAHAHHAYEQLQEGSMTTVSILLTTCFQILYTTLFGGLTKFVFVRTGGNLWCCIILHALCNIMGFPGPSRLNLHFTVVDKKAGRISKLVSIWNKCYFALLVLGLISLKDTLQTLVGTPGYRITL
tim23-1 inh – inhibits growth of tim23-1 mutant yeast | S. cerevisiae tim23-1 growth, BacTiter-Glo luminescence, 24 h | inhibition, % at 20 µM | hit rate 1.3% among 330,000;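 active = growth inhibition of the mutant yeast at or above 50%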;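 note: temperature-sensitive mutant grown at 25 °C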
TIM10 inh – growth inhibitors of TIM10 yeast strain; inhibition, % at 10 µM; hit rate 1.4% among 330,000; AID 463195; S. cerevisiae TIM10 strain growth, BacTiter-Glo luminescence, 24 h;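 active = inhibition of 40% or more at the single tested concentration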;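 note: wild-type TIM10 isogenic control strain grown at permissive 25 °C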
PfHsp90 set2 – inhibits growth of yeast expressing Plasmodium falciparum Hsp90; S. cerevisiae expressing PfHsp90, BacTiter-Glo ATP, 48 h; yeast lacking PDR1 and PDR3 efflux regulators; inhibition, % at 9.4 µM; hit rate 0.32% among 310,000; AID 504621;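 active = every replicate shows inhibition above about 80%, whatever the replicate mean, limit read from the data; inconclusive = mean inhibition reaches the set limit but some replicate falls short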
tim10-1 confirm – tim10-1 yeast growth inhibition, confirmed | shares compounds with tim10-1 inh | S. cerevisiae tim10-1 ts strain growth, BacTiter-Glo, 24 h | inhibition, % at 20 µM | AID 463213 | hit rate 56% among 7,400;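 active = inhibition of yeast growth at or above a set limit in either of two repeat tests at 20 µM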;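 note: tim10-1 mutant grown at permissive 25 °C to find synthetic lethal compounds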
TIM10 conf – confirmation of TIM10 yeast growth inhibitors. shares compounds with TIM10 inh. S. cerevisiae tim10 strain growth, BacTiter-Glo luminescence, 24 h. inhibition, % at 10 µM. hit rate 63% among 4,600. AID 463215;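 active = inhibition of yeast growth at or above a set limit in either of two replicates at 10 µM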; note: this counterscreen used the strain with wild-type TIM10
tim23-1 conf – confirmation of tim23-1 mutant yeast growth inhibitors. shares compounds with tim23-1 inh. S. cerevisiae tim23-1 growth, BacTiter-Glo luminescence, 24 h. inhibition, % at 20 µM. hit rate 83% among 4,400;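 active = inhibition above about 39% in either of two replicate wells at 20 µM, limit read from the data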;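 note: temperature-sensitive tim23-1 mutant grown at 25 °C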
Each line names hits and unclear results; the compound was inactive in the other large screens (follow-up assays come after a bar, where shown).

CC1(C)CC(=O)C2=C(C1)OC1OC(=O)CC21C (configuration not stated)	none (no result: Rce1 inh)
O=C(Nc1ccccc1)C1C(c2ccccc2)C1(Cl)Cl (configuration not stated)	tim10-1 inh 43.5, tim23-1 inh 55.0 | tim10-1 confirm inactive | tim23-1 conf 47.5
O=C(O/N=C1\C(=O)N(c2ccccc2)c2ccccc21)C1CC1	tim10-1 inh 46.8, tim23-1 inh 68.9 | tim10-1 confirm 44.4 | tim23-1 conf 64.4
Cn1cccc1/C=C(/C#N)C(N)=S	none
O=C(Nc1ncc(Cc2cccc(Cl)c2)s1)c1cccs1	tim10-1 inh 42.9, tim23-1 inh 66.6, TIM10 inh 66.6 | tim10-1 confirm 37.5 | TIM10 conf inactive | tim23-1 conf 54.9
CC(=O)c1ccc2c(c1)C1C=CCC1C(c1cc3c(cc1Br)OCO3)N2 (configuration not stated)	none
O=c1oc2c(-c3cccc(F)c3)cc(O)cc2s1	tim10-1 inh 51.8, tim23-1 inh 56.9 | tim10-1 confirm 47.9 | tim23-1 conf 56.0
CCOn1c(=O)c(-c2cccs2)[n+]([O-])c2ccccc21	tim10-1 inh 56.7, tim23-1 inh 61.8 | tim10-1 confirm 41.1 | tim23-1 conf 67.5
Cc1ccc(Cl)c2sc(NC(=O)C3=COCCO3)nc12	tim10-1 inh 61.4, tim23-1 inh 72.0, TIM10 inh 41.9 | tim10-1 confirm 51.2 | TIM10 conf 41.1 | tim23-1 conf 54.5
C/C(=N\NC(=O)c1ccccc1O)C1C(=O)c2ccccc2C1=O	tim10-1 inh 53.5, tim23-1 inh 73.1, TIM10 inh 72.7 | tim10-1 confirm 52.5 | TIM10 conf 70.4 | tim23-1 conf 79.1
CCN(CCNC(=O)C1CCN(c2nnc(-n3cccc3)s2)CC1)c1ccccc1	none
CN(C)/N=C/c1c(O)ccc2ccccc12	none
Cc1nn(-c2ccccc2)c(C)c1C(=O)OCC(=O)NC12CC3CC(CC(C3)C1)C2	tim10-1 inh 42.8, tim23-1 inh 61.9, TIM10 inh 53.6 | tim10-1 confirm 48.8 | TIM10 conf 34.2 | tim23-1 conf 53.6
COc1ccc(CNc2ccccn2)c(O)c1	none
COc1ccc(CN2C(=O)[C@H]3Cc4c([nH]c5ccccc45)C(C)(C)N3C2=O)cc1	tim10-1 inh 48.5, tim23-1 inh 51.5, TIM10 inh 41.3 | tim10-1 confirm 39.3 | TIM10 conf 36.5 | tim23-1 conf 46.9
O=C1CC(c2cccc(Cl)c2)c2cc3c(cc2N1)CCC3 (configuration not stated)	tim10-1 inh 41.0, tim23-1 inh 60.3 | tim10-1 confirm inactive | tim23-1 conf 56.5
C/C(CC(=O)Nc1ccc(N(C)C)cc1)=N\NC(=O)c1ccc(F)cc1	none
O=S(=O)(c1ccc2c(c1)OCCO2)N1CCN(Cc2ccc3c(c2)OCO3)CC1	tim10-1 inh 46.5, tim23-1 inh 60.2, TIM10 inh 50.1 (no result: PfHsp90 set2) | tim10-1 confirm 45.5 | TIM10 conf 51.1 | tim23-1 conf 63.0
Cc1ccc(NC(=S)NC2CCCC2)cc1C	none
CNC(=O)/C(C#N)=C/c1cccc(Oc2ccccc2)c1	tim10-1 inh 86.5, tim23-1 inh 91.4, TIM10 inh 78.2 | tim10-1 confirm 90.5 | TIM10 conf 78.2 | tim23-1 conf 79.7
COc1ccc(-c2cc3cc4c(cc3cn2)OCO4)cc1	none (no result: Rce1 inh)
CCNC(=S)NNC(=O)c1cc(-c2cccc(C)c2)nc2ccccc12	tim10-1 inh 82.2, tim23-1 inh 73.5, TIM10 inh 54.9 | tim10-1 confirm 79.0 | TIM10 conf 40.8 | tim23-1 conf 71.5
COc1ccccc1N(CC(=O)NCCN1CCOCC1)S(=O)(=O)c1ccc(C)cc1	none (no result: PfHsp90 set2)
CS/C(N)=N/N=C/c1cc(Br)cc(Br)c1O	tim10-1 inh 47, tim23-1 inh 76, TIM10 inh 71 | tim10-1 confirm 61 | TIM10 conf 61 | tim23-1 conf 79
CCCNC(=O)c1cccc(S(=O)(=O)N2CC3(C)CC2CC(C)(C)C3)c1 (configuration not stated)	tim10-1 inh 40.9, tim23-1 inh 59.0 | tim10-1 confirm 32.8 | tim23-1 conf 48.8
CCOc1ccc(Br)cc1C1=NN(C(C)=O)C(c2ccc([N+](=O)[O-])s2)O1 (configuration not stated)	tim10-1 inh 63.9, tim23-1 inh 82.6, TIM10 inh 45.2, PfHsp90 set2 107.6 | tim10-1 confirm 71.2 | TIM10 conf 55.2 | tim23-1 conf 65.2
Cc1nc2ccc(C(=O)Nc3cccc([N+](=O)[O-])c3)cc2s1	none
CC(NC(=O)c1ccccc1)c1nnc(SCC(=O)Nc2nnc(C3CC3)s2)n1C (configuration not stated)	none (no result: PfHsp90 set2)
Cc1ccc(CSc2nnc(CS(=O)Cc3ccc(Cl)cc3Cl)n2C)cc1 (configuration not stated)	tim10-1 inh 47.3, tim23-1 inh 50.8, TIM10 inh 47.5 (no result: Rce1 inh) | tim10-1 confirm 36.8 | TIM10 conf 48.4 | tim23-1 conf 44.1
CNC(=S)N/N=C/c1cn(Cc2c(F)cccc2Cl)c2ccccc12	tim10-1 inh 47.1, Rce1 inh active, tim23-1 inh 51.1, TIM10 inh 57.1 | tim10-1 confirm 37.0 | TIM10 conf inactive | tim23-1 conf 40.0
CCCNC(=O)C(Cc1ccc(I)cc1)NC(=O)C1CC1 (configuration not stated)	none (no result: Rce1 inh)
Cc1ccccc1C(=O)c1cccn1CC(=O)NCc1cccc(Cl)c1	none
OCCN(Cc1nc(-c2ccc3c(c2)OCO3)no1)Cc1cccs1	none
Cc1ccccc1-c1nc(CS(=O)(=O)CC(=O)NC2CC2)c(C)o1	none
O=C(CSc1ccc(Cl)cc1)NC1=NN(c2ccccc2)C(=O)C1	tim10-1 inh 48.5, tim23-1 inh 62.8 | tim10-1 confirm inactive | tim23-1 conf inactive
COc1cnc(-c2ccccn2)nc1Sc1cccc(Cl)c1	tim10-1 inh 43.7, tim23-1 inh 63.1 | tim10-1 confirm inactive | tim23-1 conf 55.0
C/C(=N\NC(N)=S)C1(C)CCCCC1	none
Cc1ccc(C(=O)N/N=C2\CCCc3ccccc32)c(C)c1	none
Cc1cc(NC(=O)COc2ccccc2)n(-c2ccccc2)n1	none
Cc1cc(C)c2nc(NC(=O)[C@@H](NC(=O)c3cccc(S(=O)(=O)N4CCOCC4)c3)C(C)C)sc2c1	none
CN(C)c1nc(NCc2ccccc2)nc(N/N=C/c2ccc(Br)cc2)n1	none (no result: Rce1 inh)
Cc1ccc(Nc2ncccc2C(=O)NCc2cccs2)c(C)c1	tim10-1 inh 48.9, TIM10 inh 50.6 (no result: PfHsp90 set2) | tim10-1 confirm 33.2 | TIM10 conf 39.0
